Assay results as given in PubChem BioAssay AID436 (Emory University Molecular Libraries Screening Center, 2006).
Hit rate of the full screen: of about 72,000 compounds, about 350 (0.49%) were called active. The sample holds actives, similar compounds and a random draw of the others, so the mix is not that of the screen.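 The calls were made as follows: active = activity remaining at or below 50% of control, provided the compound also passes the data quality filters; inactive = the rest, including low values that fail the filters.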

Each molecule was assayed against Ubiquitin carboxyl-terminal hydrolase BAP1 (Homo sapiens) (UniProt Q92560) (assay: inhibitors of BAP1 deubiquitinase, primary screen, biochemical, Ub-AMC fluorescence, kinetic (AID 436;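 also: 100% = DMSO wells rate and 0% = substrate alone blank rate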)). Conditions: recombinant BAP1, Ub-AMC hydrolysis fluorescence kinetic; at 20 µM; hits give low values.
Sequence of Ubiquitin carboxyl-terminal hydrolase BAP1 (Homo sapiens) (Q92560 whole entry, looked up): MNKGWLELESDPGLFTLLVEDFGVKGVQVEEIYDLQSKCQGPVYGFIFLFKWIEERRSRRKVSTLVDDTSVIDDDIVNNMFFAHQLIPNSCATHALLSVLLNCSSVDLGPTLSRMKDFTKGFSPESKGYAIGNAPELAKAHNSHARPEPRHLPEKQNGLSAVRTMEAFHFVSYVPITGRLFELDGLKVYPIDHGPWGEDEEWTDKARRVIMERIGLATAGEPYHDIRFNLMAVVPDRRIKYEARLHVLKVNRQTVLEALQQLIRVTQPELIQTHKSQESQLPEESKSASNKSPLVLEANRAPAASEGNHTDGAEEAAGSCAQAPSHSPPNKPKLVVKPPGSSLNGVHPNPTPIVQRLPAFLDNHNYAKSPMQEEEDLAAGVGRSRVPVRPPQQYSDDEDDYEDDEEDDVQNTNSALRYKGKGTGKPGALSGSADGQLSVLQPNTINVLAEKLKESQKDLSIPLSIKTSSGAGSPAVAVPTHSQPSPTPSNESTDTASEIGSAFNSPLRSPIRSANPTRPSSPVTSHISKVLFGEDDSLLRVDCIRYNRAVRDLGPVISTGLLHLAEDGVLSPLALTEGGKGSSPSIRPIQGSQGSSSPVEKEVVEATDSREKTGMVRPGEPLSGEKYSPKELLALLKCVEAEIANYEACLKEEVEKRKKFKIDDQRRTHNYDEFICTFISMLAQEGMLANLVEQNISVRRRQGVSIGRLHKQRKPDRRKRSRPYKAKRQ

Activity remaining (% of control), active:
O=c1c2ccccc2nc(CSc2nnnn2-c2ccccc2)n1-c1ccccc1 37.5%
CC(C)c1ccc2c(c1)c(SC(C)(C)C)c(CC(C)(C)C(=O)O)n2Cc1ccc(Cl)cc1 17.2%
Fc1ccc2nc(Nc3nc4c(s3)CCCC4)sc2c1 43.8%

Activity remaining (% of control), inactive:
CC(=O)NC12CC3CC(C1)CC(c1ccc([N+](=O)[O-])cc1)(C3)C2 70.3%
Cc1cccc2cc(CN(Cc3ccc4c(c3)OCO4)Cc3nnnn3C3CCCC3)c(=O)[nH]c12 53.1%
CC(C)(C)C(=O)Nc1ccc(C(=O)Nc2ccc(Sc3ccc([N+](=O)[O-])cc3)cc2)cc1 57.4%
Cc1ccc2cccc(NC(=O)C34CC5CC(CC(C5)C3)C4)c2n1 149%
Cc1cc(Br)ccc1N1C(=O)C2CCCCC2C1=O (stereo not drawn) 93.8%
CCOC(=O)c1sc(NC(=O)C(CC)Sc2nccn2C)nc1C (stereo not drawn) 90.3%
Cc1cccc2cc(CN(Cc3cccs3)C(c3nnnn3C3CCCC3)C(C)C)c(=O)[nH]c12 (stereo not drawn) 57.3%
COc1ccc(C(=O)Nc2cccc(C)n2)cc1[N+](=O)[O-] 80.8%
Cc1ccc(S(=O)(=O)N(CC(O)CN2C(=O)NC(C)(C)C2=O)c2cccc([N+](=O)[O-])c2)cc1 (stereo not drawn) 74.1%
CCOC(=O)c1sc(NC(=O)c2cc(Cl)ccc2[N+](=O)[O-])nc1C 56.8%
CCOC(=O)c1c(C)oc2ccc(N(C(=O)c3ccccc3)S(=O)(=O)c3ccc(Cl)c([N+](=O)[O-])c3)cc12 71%
N#CCSc1nc2ccccc2c(=O)n1-c1ccccc1 109%
NC(=O)c1c(NC(=O)c2ccc(Oc3ccccc3)cc2)sc2c1CCCCC2 77.2%
COC(=O)C1=C(C)NC2=C(C(=O)CC(C)(C)C2)C1c1cccc(O)c1 (stereo not drawn) 58.1%
COc1ccc(C(=O)Nc2nc3c(ccc4ccccc43)s2)c(OC)c1 480%
COc1ccc(Cn2c(NCCO)nc3c2c(=O)n(C)c(=O)n3C)cc1 103%
O=C(CC(=O)Nc1ccc2c(c1)Cc1cc([N+](=O)[O-])ccc1-2)Nc1ccc2c(c1)Cc1cc([N+](=O)[O-])ccc1-2 74%
COC(=O)c1sc(-c2ccccc2)cc1NC(=O)c1ccc(S(=O)(=O)N2CCOCC2)cc1 193%
CC(C)C(=O)N1c2ccccc2NC2=C(C(=O)CC(c3ccccc3)C2)C1c1ccc(F)cc1 (stereo not drawn) 63.6%
Cn1c(=N)n(CC(=O)c2ccco2)c2ccccc21 76.8%
Cc1c(Cc2ccccc2)c(=O)oc2c(C)c(OC(C)C)ccc12 64.3%
COc1cc(C2CC(=O)Nc3c2cc(Br)c2ccccc32)cc(Br)c1OC (stereo not drawn) 57.5%
Cc1cc(=O)oc2cc(OC(=O)c3ccc([N+](=O)[O-])cc3Cl)ccc12 479%
O=C(c1ccccc1)N1CCN(c2ccc([N+](=O)[O-])cc2F)CC1 64.8%
CC1=C(C(=O)OCc2ccccc2)C(c2ccccc2I)NC(=O)N1C (stereo not drawn) 104%
NC(=O)c1c(NC(=O)CCCCCN2C(=O)c3ccccc3C2=O)sc2c1CCC2 140%
O=C1C2C3C=CC(O3)C2C(=O)N1c1ccc(Br)cc1[N+](=O)[O-] (stereo not drawn) 77.6%
Cc1cccc(C)c1OCC(O)CN1CCCCC1 (stereo not drawn) 59.4%
CCOC(=O)C1C(=O)C=C(C=Cc2cccs2)CC1c1ccccc1 (stereo not drawn) 107%
CC(C)(C)C(O)Cn1c(=N)n(Cc2ccc(Cl)cc2)c2ccccc21 (stereo not drawn) 201%
O=C(Nc1nc2c(s1)C(=O)CCC2)c1ccccc1Cl 51.9%
O=C(Oc1ccc2ccccc2c1Br)c1ccncc1 56.6%
CC(C)(C)c1ccc(OCC(O)CN2CCN(c3ccccc3F)CC2)cc1 (stereo not drawn) 152%
Cn1c(=O)[nH]c(=O)c2c1nc(N1CCOCC1)n2CCO 159%
O=C(Nc1cccnc1)c1ccc(Cl)c([N+](=O)[O-])c1 66%
